Compound activity (PubChem BioAssay)
KCNQ2 block = inhibitors of rat KCNQ2 potassium channel. B-score at 10 µM. CHO-K1 KCNQ2, FluxOR thallium flux, 20 min; hits give low values. AID 2156. hit rate 1.1% among 310,000. O88943;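 active means fluorescence ratio B-score at most minus 3 library SDs, with starting brightness B-score within 2 library SDs, cut at about -5.5 in these data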
KCNQ2 enhance = potentiators of rat KCNQ2 potassium channel; AID 2239; O88943; hit rate 0.54% among 310,000; CHO-K1 KCNQ2, FluxOR thallium flux fluorescence; hits give high values; B-score at 10 µM;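 active means fluorescence ratio B-score at least 3 SD of library B-scores, with initial fluorescence B-score within 3 of them, cut at about 5.3 in these data; same plate scores as AID 2156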;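 further: B-score of peak minus minimum over baseline fluorescence ratio after K+ and Tl+ stimulus; positive B-score means potentiation of KCNQ2 with more thallium influx and brighter signal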
Kir21 conf inh = confirmation of mouse Kir2.1 potassium channel inhibitors; shares compounds with KCNQ2 enhance; Kir2.1-expressing cells, FluxOR thallium flux fluorescence; hits give low values; Tl flux remaining, % of negative control (hits give low values), % at 10 µM; hit rate 41% among 2,300; AID 2032;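 active means Primary-screen hit whose thallium flux fell at least 3 control SD below untreated wells in both duplicates, with normal baseline fluorescence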;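 further: 0% = blank wells without stimulus and 100% = stimulated no-compound controls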
HEK293 Tl flux = parental HEK293 activity in Kir2.1 inhibitor counter-screen; AID 2105; hit rate 19% among 2,300; shares compounds with KCNQ2 enhance; FluxOR signal as % of negative control (100 = no effect), % at 10 µM; parental HEK293 cells, FluxOR thallium flux fluorescence; 0% = unstimulated blank wells;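 active means dye signal at least 3 control SD above or below untreated wells in both duplicates, raw fluorescence within 3, either direction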;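 further: percent is based on the flux ratio of peak minus minimum fluorescence over baseline F0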
CHO-K1 ctr = parental CHO-K1 activity in KCNQ2 potentiator counter-screen; shares compounds with KCNQ2 enhance; parental CHO-K1 cells, FluxOR thallium flux fluorescence; zero = vehicle mean+3SD, 100% = vehicle-minus-blank window; activity increase over 3SD of controls, % at 10 µM; hit rate 43% among 1,200; AID 2282;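 active means signal rise of at least 3 SD above the untreated control mean, in both duplicate wells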;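 further: counter screen of KCNQ2 potentiator hits so any rise reflects channel-independent effects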
KCNQ1 sel pot = tests whether KCNQ2 potentiators also act on human KCNQ1 | shares compounds with KCNQ2 enhance | CHO KCNQ1 stable, FluxOR thallium flux fluorescence; beyond 3SD, as % of vehicle-control signal | activation over 3SD threshold, % at 10 µM | hit rate 28% among 1,200 | AID 2283;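 active means fluorescence ratio rise of at least 3 SD of vehicle wells above their mean, in both replicate wells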;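 further: 0% = vehicle mean plus 3 SD and 100% = vehicle minus unstimulated blank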
KCNQ2 pot conf = confirmation of rat KCNQ2 potassium channel potentiators | shares compounds with KCNQ2 enhance | CHO-KCNQ2 cells, FluxOR thallium flux fluorescence | potentiation, less the hit threshold, % at 10 µM | hit rate 68% among 1,200;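 active means fluorescence ratio rising 3 SD or more over the vehicle control mean in both replicates, plus primary screen hit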;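 further: peak minus minimum thallium fluorescence divided by baseline after K/Tl stimulus; 0% = vehicle mean plus 3 SD and 100% = vehicle minus unstimulated blank difference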
Kir2-1 sel = tests whether KCNQ2 potentiators also affect mouse Kir2.1 | activity over 3SD threshold, % at 10 µM | AID 2345 | shares compounds with KCNQ2 enhance | hit rate 2% among 1,200 | HEK293 Kir2.1, FluxOR thallium flux fluorescence;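 active means fluorescence ratio rise of at least 3 SD above the vehicle-control mean, seen in both replicates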;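 further: 0% = vehicle mean plus 3 SD and 100% = vehicle minus no-stimulus blank window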
KCNQ2 W236L pot = rat KCNQ2 W236L mutant potentiation by KCNQ2 potentiators; shares compounds with KCNQ2 enhance; CHO KCNQ2-W236L, automated patch clamp current; current increase over 3SD of negative controls (%), hits give high values, % at 25 µM; hit rate 10% among 940; AID 2558;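 active means current increase at least 3 SD of the untreated controls above them in both duplicate recordings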
Target sequence (O88943 whole entry W236L, looked up): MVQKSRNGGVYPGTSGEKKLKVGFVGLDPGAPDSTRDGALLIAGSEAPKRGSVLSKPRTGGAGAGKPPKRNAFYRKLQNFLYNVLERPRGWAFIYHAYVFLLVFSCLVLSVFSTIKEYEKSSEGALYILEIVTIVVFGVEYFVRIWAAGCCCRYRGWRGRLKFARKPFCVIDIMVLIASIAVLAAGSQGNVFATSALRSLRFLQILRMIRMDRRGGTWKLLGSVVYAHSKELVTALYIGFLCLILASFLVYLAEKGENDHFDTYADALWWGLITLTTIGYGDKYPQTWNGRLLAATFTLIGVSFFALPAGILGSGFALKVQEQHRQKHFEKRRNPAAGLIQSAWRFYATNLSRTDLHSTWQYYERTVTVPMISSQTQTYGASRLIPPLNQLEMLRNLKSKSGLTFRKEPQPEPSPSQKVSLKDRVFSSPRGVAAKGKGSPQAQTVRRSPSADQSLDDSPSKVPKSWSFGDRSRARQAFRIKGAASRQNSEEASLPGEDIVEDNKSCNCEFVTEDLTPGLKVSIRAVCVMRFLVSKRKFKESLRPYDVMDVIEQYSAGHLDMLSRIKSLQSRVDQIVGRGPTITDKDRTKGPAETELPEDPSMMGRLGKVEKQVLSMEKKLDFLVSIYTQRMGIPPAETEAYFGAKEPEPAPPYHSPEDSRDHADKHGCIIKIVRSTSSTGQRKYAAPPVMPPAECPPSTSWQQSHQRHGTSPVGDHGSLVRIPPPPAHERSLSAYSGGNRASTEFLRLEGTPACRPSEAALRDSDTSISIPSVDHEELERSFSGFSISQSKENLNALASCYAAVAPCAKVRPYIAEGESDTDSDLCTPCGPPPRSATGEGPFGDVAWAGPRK
* = called active by the depositor; i = inactive; . = no result given. Shown are actives, neighbours in structure and some others; about 1.6% of the full set was active somewhere.

SMILES | KCNQ2 block | KCNQ2 enhance | Kir21 conf inh | HEK293 Tl flux | others
Cc1nc(N2CCN(Cc3ccccc3)CC2)nc2c1C(=O)CC(C)C2 (stereo not given) | i | . | 65.0%* | i
CC(NS(=O)(=O)c1ccc(Br)s1)c1ccccc1 (stereo not given) | i | 0.04 | 49.5%* | i
Cc1cccc(OCC(O)CN2CCc3ccccc3C2)c1 (stereo not given) | i | 1.3 | 42.0%* | i
COc1ccccc1NC(=O)/C(=C\c1cccnc1)NC(=O)c1ccc(C)cc1 | i | 1.56 | . | .
COc1ccc(OCCCC(=O)N(C)CC(=O)Nc2ccccc2Cl)cc1 | i | 0.36 | . | .
CCCCCCCCCCCC1=C(O)C(=O)C=C(O)C1=O | i | 0.01 | . | .
CCNC(=S)NNC(=O)CCn1cc(C)cn1 | i | 0.48 | . | .
O=S(=O)(O)c1ccc(N=Nc2ccccc2)cc1 | i | 0.12 | . | .
O=C(OCC(=O)N(C1CCCCC1)C1CCCCC1)c1ccc(O)cc1 | i | 0.71 | . | .
Nc1cc(Cl)ccc1C(=O)OCC(=O)NC1CCCCC1 | i | . | . | .
Cc1cc(C)c(S(=O)(=O)NCc2ccc3c(c2)OCO3)cc1C | i | . | . | .
CCC1(C)Cc2c(sc3nc(SC)[nH]c(=S)c23)CO1 (stereo not given) | i | 15.5* | i | 456.5%* | CHO-K1 ctr=-15.9;KCNQ1 sel pot=32.0*;KCNQ2 pot conf=81.9*;Kir2-1 sel=0.1*;KCNQ2 W236L pot=i
CCn1c(COc2ccc(OC)cc2)nc2ccccc21 | i | . | . | .
COc1ccc(CNCCC(c2ccc(F)cc2)c2ccc(OC(C)C)cc2)cc1OC (stereo not given) | i | . | 44.5%* | i
CC(C)(C)N(CC(=O)NC1CCCCC1)C(=O)CS(=O)CC(=O)Nc1ccc(F)cc1 (stereo not given) | i | . | . | .
Cc1cc(SCC(=O)NCC(c2cccs2)N2CCOCC2)c(C)cc1Br (stereo not given) | i | 5.39* | i | i | CHO-K1 ctr=38.0*;KCNQ1 sel pot=-10.6;KCNQ2 pot conf=-5.4;Kir2-1 sel=-48.0;KCNQ2 W236L pot=i
CSc1ccc(CN2CCC(Cc3ccccc3)CC2)cc1 | i | . | 17.5%* | i
CN(C)C(=O)Cn1cc(S(=O)(=O)Cc2ccccc2)c2ccccc21 | i | 1.06 | . | .
COc1ccc(/C=C(\NC(=O)c2ccc(C)cc2)C(=O)Nc2c(C)n(C)n(-c3ccccc3)c2=O)cc1 | i | 0.29 | . | .
COc1cc(CN(C)CCc2ccccc2)ccc1OCc1ccccc1 | i | . | 16.5%* | i
O=C(NC(=S)Nc1ccc(N2CCCCC2)cc1)c1cccs1 | i | 5.79* | i | 126.5%* | CHO-K1 ctr=-8.3;KCNQ1 sel pot=-10.2;KCNQ2 pot conf=3.0*;Kir2-1 sel=-38.2;KCNQ2 W236L pot=i
Cc1ccc(S(=O)(=O)N/N=C\c2ccc3c(c2)OCO3)c(C)c1 | i | . | . | .
Cc1ccc(S(=O)(=O)CC(=O)c2ccc3c(c2)OCCO3)cc1 | i | 0.92 | . | .
CCn1c(SC/C=C/c2ccccc2)nnc1-c1cccs1 | i | . | 48.0%* | i
O=C1c2ccccc2NC(c2ccc(F)cc2)N1Cc1ccccc1 (stereo not given) | i | . | . | .
SMILES | KCNQ2 block | KCNQ2 enhance | Kir21 conf inh | HEK293 Tl flux | others
COc1ccc(CCNC(=O)CC(c2ccccc2)c2cc(C)ccc2O)cc1OC (stereo not given) | i | . | . | .
O=C(Nc1ccc(C(=O)O)cc1)/C(=C\c1ccccc1)NC(=O)c1ccco1 | i | 0.24 | . | .
CCCCNc1cc(C)nc(NCc2ccccc2)n1 | i | . | 15.0%* | i
CCc1ccccc1N(C(=O)c1ccco1)C(C(=O)NC1CCCC1)c1cccnc1 (stereo not given) | i | . | . | .
COc1ccc(CNCC(O)(c2ccccc2)c2ccc(F)cc2)cc1 (stereo not given) | i | . | 41.5%* | i
O=C(CCNS(=O)(=O)c1ccccc1)N1CCC(Cc2ccccc2)CC1 | i | 10.5* | i | i | CHO-K1 ctr=13.9*;KCNQ1 sel pot=87.7*;KCNQ2 pot conf=8.7*;Kir2-1 sel=-35.6;KCNQ2 W236L pot=i
O=C(/C=C/c1ccccc1)n1cnnc1SC/C=C/c1ccccc1 | i | . | i | i
COc1ccc(C2=NN(C(=O)CCCC(=O)O)C(c3cn(-c4ccccc4)nc3-c3ccccc3)C2)cc1 (stereo not given) | i | . | . | .
COC(=O)CSc1nnc(CNC(=O)c2ccc(OC)c(OC)c2)n1C | i | 0.37 | . | .
COc1cccc(NC(=O)c2csc3c2CCCC3)c1 | i | 8.04* | i | i | CHO-K1 ctr=-6.4;KCNQ1 sel pot=-1.7;KCNQ2 pot conf=1.2*;Kir2-1 sel=-35.4;KCNQ2 W236L pot=i
CCC1CCCCN1CCCNC(=O)c1ccc(CS(=O)(=O)c2ccccc2OC)o1 (stereo not given) | i | . | . | .
CC1CCCCN1C(=O)/C(=C\c1ccccc1)c1ccccc1 (stereo not given) | i | . | . | .
Cc1ccc(C)c(CN2CCC(CNC(=O)Nc3cccc(Cl)c3C)CC2)c1 | i | 5.31* | i | i | CHO-K1 ctr=-0.6;KCNQ1 sel pot=-14.4;KCNQ2 pot conf=-0.5;Kir2-1 sel=-46.3;KCNQ2 W236L pot=i
O=C(N/N=C/c1cc(Br)cc(Br)c1O)c1ccncc1 | i | 2.09 | . | .
CNc1ccc(Br)cc(C(=O)/C=C/c2cc(OC)ccc2OC)c1=O | i | . | . | .
CC1CN(CCOc2ccccc2C(C)C)CC(C)O1 (stereo not given) | i | . | . | .
COc1ccc(N2CC(C(=O)NNC(=O)c3ccc(Br)cc3)CC2=O)c(OC)c1 (stereo not given) | i | 0.33 | . | .
O=C(CSc1nc2ccc(Cl)cc2[nH]1)NCc1ccco1 | i | 0.53 | . | .
O=C(Nc1nnc(-c2ccc3c(c2)CCCC3)o1)c1ccccc1 | i | 7.11* | i | 289.0%* | CHO-K1 ctr=-9.5;KCNQ1 sel pot=-14.0;KCNQ2 pot conf=8.6*;Kir2-1 sel=-26.2;KCNQ2 W236L pot=i
COc1ccc(OCc2cc(C(=O)NCc3cccc(C)n3)no2)c(Cl)c1 | i | 0.53 | . | .
COc1ccc(CCNC(=O)C2CCC(=O)N(CC3CCCCC3)C2)cc1 (stereo not given) | i | . | . | .
CCCSc1cc(NCCOC(=O)CCC)c([N+](=O)[O-])c2nonc12 | i | . | . | .
Cc1c(S(=O)(=O)N2CCN(c3cccc(C(F)(F)F)c3)CC2)c(=O)n(C)c(=O)n1C | i | 9.58* | i | i | CHO-K1 ctr=5.5*;KCNQ1 sel pot=50.9*;KCNQ2 pot conf=-21.8;Kir2-1 sel=-39.2
COCC(=O)O[C@]1(CCN(C)CCCc2nc3ccccc3[nH]2)CCc2cc(F)ccc2[C@@H]1C(C)C | i | . | 31.0%* | i
CN(CC(=O)N1CCOCC1)S(=O)(=O)c1ccc2ccccc2c1 | i | 1.12 | . | .
O=C(CCCN1C(=O)/C(=C/c2ccc(F)cc2)SC1=S)NC1CCS(=O)(=O)C1 (stereo not given) | i | 0.92 | . | .
C/C(=N\NC(=O)COc1ccccc1-c1ccccc1)c1ccccn1 | i | . | . | .
